Sampled rows, rich in hits. Any-hit rate of the full collection: about 11%.
G9a inh – qHTS Assay for Inhibitors of Histone Lysine Methyltransferase G9a. Histone-lysine N-methyltransferase EHMT2 (Homo sapiens), Q96KQ7. G9a H3K9 monomethylation, AlphaScreen, 2 h. Potency, µM (doses to about 102 µM), hits mostly inhibitors. 350,000 tested, 8.8% active. AID 504332, 2011; note: nearly all actives have a fitted effect of over 75% in size
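Compounds were preincubated with 20 nM G9a for 15 min, after which biotinylated H3K9 peptide (500 nM) and SAM (20 uM) started a 2 h room-temperature reaction. Monomethylated product was quantified by antibody-based AlphaScreen chemiluminescence.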
BAZ2B block – qHTS Assay for Inhibitors of BAZ2B; 360,000 tested, 4.4% active; Potency, µM (highest dose often 114 µM), most hits filed as inhibitors; AID 504333, 2011; Bromodomain adjacent to zinc finger domain protein 2B (Homo sapiens), Q9UIF8; AlphaScreen BAZ2B-H3K14Ac peptide displacement; note: nearly all actives have a fitted effect of over 60% in size
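Compounds, titrated to a top concentration of 110 uM, were incubated 30 min at room temperature with preformed BAZ2B/acetyl-K14 H3 peptide complex (50 nM each). Proximity signal was measured by AlphaScreen after 20 min with beads.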
HP1b chromo inh – HTS for Inhibitors of HP1-beta Chromodomain Interactions with Methylated Histone Tails | 390,000 tested, 0.56% active | AlphaScreen HP1-beta / biotin-H3K9me3 peptide binding | Potency, µM (doses to about 114 µM), most hits filed as inhibitors; note: nearly all actives have a fitted effect of over 70% in size
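Compound inhibition of the preformed complex between 50 nM HP1-beta and 50 nM biotinylated H3K9me3 peptide was read by AlphaScreen. Buffer was PBS pH 7.4 with 0.01% Tween-20. Incubations ran 30 min at room temperature, with 10 ug/mL donor/acceptor beads.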
L3MBTL1 inh – qHTS Assay for the Inhibitors of L3MBTL1. Lethal(3)malignant brain tumor-like protein 1 (Homo sapiens), Q9Y468. Potency, µM (doses to about 57.1 µM), actives largely listed as inhibitors. AlphaScreen L3MBTL1–H3K9me1 peptide binding. 230,000 tested, 0.66% active; note: nearly all actives have a fitted effect of over 60% in size
Target sequence (Q9Y468 whole entry, looked up): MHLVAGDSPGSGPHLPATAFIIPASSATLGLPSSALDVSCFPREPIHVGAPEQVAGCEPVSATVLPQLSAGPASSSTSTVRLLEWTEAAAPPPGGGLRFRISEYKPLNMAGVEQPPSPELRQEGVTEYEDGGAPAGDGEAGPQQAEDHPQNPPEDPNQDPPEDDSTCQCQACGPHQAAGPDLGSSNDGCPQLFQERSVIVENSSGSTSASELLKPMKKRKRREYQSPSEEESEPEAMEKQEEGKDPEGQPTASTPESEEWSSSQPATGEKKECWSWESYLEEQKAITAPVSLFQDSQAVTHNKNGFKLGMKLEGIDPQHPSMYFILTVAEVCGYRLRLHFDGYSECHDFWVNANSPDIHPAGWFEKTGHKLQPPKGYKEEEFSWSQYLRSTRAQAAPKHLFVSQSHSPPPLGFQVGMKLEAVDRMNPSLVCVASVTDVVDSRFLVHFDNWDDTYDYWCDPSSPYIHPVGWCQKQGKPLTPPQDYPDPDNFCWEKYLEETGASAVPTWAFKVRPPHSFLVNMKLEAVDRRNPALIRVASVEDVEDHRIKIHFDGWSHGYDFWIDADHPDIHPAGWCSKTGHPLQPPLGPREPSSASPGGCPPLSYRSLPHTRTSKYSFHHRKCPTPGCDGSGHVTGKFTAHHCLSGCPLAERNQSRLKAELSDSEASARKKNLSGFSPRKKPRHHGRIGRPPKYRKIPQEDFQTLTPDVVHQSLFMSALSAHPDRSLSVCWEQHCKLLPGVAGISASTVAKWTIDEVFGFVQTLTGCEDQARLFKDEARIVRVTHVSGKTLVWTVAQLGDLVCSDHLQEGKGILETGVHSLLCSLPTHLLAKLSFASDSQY
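Displacement of a biotinylated histone H3(1-15) peptide monomethylated at Lys9 (75 nM) from L3MBTL1 (50 nM) was measured by AlphaScreen after a 30 min room-temperature compound incubation; cefsulodin titration served as intraplate control.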
JMJD2A Tudor – qHTS Assay for Inhibitors of JMJD2A-Tudor Domain | AlphaScreen JMJD2A-Tudor / H3K4me3 peptide binding | Potency, µM (doses to about 114 µM), hits mostly inhibitors | 390,000 tested, 4.4% active | Lysine-specific demethylase 4A (Homo sapiens), O75164; note: nearly all actives have a fitted effect of over 50% in size
A number is an active result; . = inactive; ? = inconclusive; / = not tested or not shown; [ ] = another dose, or the depositor's remark. Calls come from the whole dose curve; as a rule, active = well fitted inhibition curve with a large enough effect; inconclusive = small, poorly fitted or top-dose-only effect; inactive = no such curve, though single readings can be large or run the other way.

SMILES	G9a inh	BAZ2B block	HP1b chromo inh	L3MBTL1 inh	JMJD2A Tudor
CC(=O)Nc1ccc(N2C(=O)c3cccc4c(O)ccc(c34)C2=O)cc1	?	50.1µM	.	/	?
C/C(=N\NS(=O)(=O)c1ccc([N+](=O)[O-])cc1)c1cccs1	45µM	?	.	/	?
COc1ccccc1CNC(=O)c1ccc(N2CCOCC2)c([N+](=O)[O-])c1	.	79.4µM	.	/	?
O=C(NC1CCCC1)C(c1ccc(F)cc1)N(Cc1ccc(F)cc1)C(=O)CCl (centres undefined)	45µM	.	.	.	.
Cc1cc2c(ncn2Cc2ccccc2)c(N)c1C	?	70.8µM	.	.	?
COc1ccc(OC)c(NC(=S)Nc2ccccc2)c1	.	.	.	.	.
CC(=O)N1CCc2cc(C(=O)CN3CCC(C)CC3)ccc21	18µM	.	.	.	.
O=C(Nc1ccc(F)c(F)c1)c1cc(S(=O)(=O)NCc2ccc3c(c2)OCO3)ccc1F	.	.	.	/	.
Cc1cc2[nH]c(=O)c(=O)[nH]c2cc1S(=O)(=O)Nc1cccc(Cl)c1	.	.	.	/	.
Cc1ccc(C(=O)C(c2ccccc2)N2Cc3ccccc3C2=N)cc1 (centres undefined)	11µM	32µM	?	?	28µM
Cc1cccc(C(=O)NC(=S)NNC(=O)Cc2ccccc2)c1	7.08µM	.	.	.	.
COc1ccc(-n2c(=O)c3c4c(sc3n(Cc3ccc(C)cc3C)c2=O)CCC4)c(OC)c1	?	?	.	/	.
CCOc1cc(/C=C2\C(=O)ON=C2c2ccccc2)cc(Br)c1O	25µM	28µM	?	/	25µM
CCOc1cc2[nH]c(=O)n(CCCCC(=O)N3CCN(c4ccccc4OC)CC3)c(=O)c2cc1OCC	.	.	.	/	.
CCc1nnc(NC(=O)CSc2ccc(-c3ccc(F)cc3)nn2)s1	45µM	.	/	.	/
CN(Cc1c(O)ccc2c1oc(=O)c1ccccc12)C1CCCCC1	?	5.6µM	?	/	4µM
O=C(NCCN1CCOCC1)c1ccc([N+](=O)[O-])cc1[N+](=O)[O-]	.	.	.	.	.
N/C(=N\OS(=O)(=O)c1ccc2ccccc2c1)c1ccccn1	5.01µM	20µM	.	.	5.01µM
Nc1ccccc1Nc1cc(-c2ccccc2)nn1-c1ccccc1	32µM	35µM	?	?	32µM
O=C(NC1CC(=O)N(c2ccccc2)C1)c1ccc(S(=O)(=O)N2CCCC2)cc1 (centres undefined)	.	.	.	/	.
CC(C)(C)c1nnc(N/N=C/c2ccccc2)n(N)c1=O	.	.	.	.	.
OC(CC#CCN1CCCCC1)(c1ccccc1)c1ccccc1	.	.	.	.	.
CCOc1ccc2c(c1)-c1c(ssc1=S)C(C)(C)N2C	3.98µM	10µM	2µM	/	11.2µM
Cc1cccc(CNC(=O)c2ccccc2NC(=O)C2=CSCCO2)c1	.	.	.	/	.
Cc1ccc(-c2nnc3ccccc3c2C(=O)Nc2cccc(C(F)(F)F)c2)cc1	.	.	.	/	.
SMILES	G9a inh	BAZ2B block	HP1b chromo inh	L3MBTL1 inh	JMJD2A Tudor
c1cn(CCCNC2=NCCCCC2)cn1	.	50.1µM	.	.	.
COc1cc(CC(=O)Nc2ccc3c(c2)CCC3)cc(OC)c1OC	.	.	.	.	.
CC(=O)N1CCc2cc(C(=O)CN3CCCN(Cc4ccc(F)cc4)C3)ccc21	45µM	.	/	/	/
Cc1cc(C)cc(OCC(=O)N(Cc2ccco2)Cc2ccccc2Cl)c1	.	.	.	/	.
CC(=O)CSc1nnc2cc(C)c3cc(C)cc(C)c3n12	?	?	.	/	.
CCCCn1c(N)c(N(CC(C)C)C(=O)c2ccc(S(=O)(=O)N3CCCCCC3)cc2)c(=O)[nH]c1=O	.	.	.	.	.
O=C(NCc1ccco1)c1ccc(COc2ccccc2Cl)cc1	?	.	.	.	56.2µM
COc1cc(NC(=O)N2CCC(CN3CCCCCC3)CC2)cc(OC)c1OC	.	.	.	/	.
COc1ccc(N2CCn3c2nc2c3c(=O)n(CCCc3ccccc3)c(=O)n2C)cc1	.	.	/	.	/
CCn1cc2nc(SCc3cccc(C(F)(F)F)c3)n(Cc3ccc(OC)cc3)c(=O)c2n1	.	.	.	/	.
Cc1cc(/C=C2\SC(=S)NC2=O)c(C)[nH]1	/	45µM	.	.	?
Cc1ccnc(SCC(=O)c2ccc([N+](=O)[O-])cc2)n1	13µM	?	.	.	.
CC(=O)c1cccc(NC(=O)Cn2c(=O)c(CNc3ccc(C)cc3)cc3cc4c(cc32)OCCO4)c1	?	?	.	/	.
CN(C)CCN1C(=O)C(=O)/C(=C(/O)c2ccc(S(=O)(=O)N3CCOCC3)cc2)C1c1ccccc1 (centres undefined)	.	.	.	.	.
Cc1cc(/C=N/O)c(C)n1-c1ccccc1	.	.	.	.	?
c1ccc(N2CCN(Cc3ccc4c(c3)OCO4)CC2)nc1	/	/	?	/	28µM
C(#Cc1ccccc1)CN1CCCCC1	.[0.501 µM]	.	.	.	.
COc1cc(CNc2ccc(O)cc2)cc(Br)c1OCc1ccccc1F	11.2µM	?	?	?	?
COc1cc(NC(=S)NCCc2c[nH]c3ccccc23)c(OC)cc1Cl	45µM	?	?	.	?
CCCCC(=O)Nc1sc2c(c1C#N)CC(C)(C)OC2	.	.	.	.	45µM
CN1CCN(C(=O)C2CCCN(S(=O)(=O)c3ccc(F)cc3)C2)CC1 (centres undefined)	14µM	32µM	?	/	5.6µM
C=CCN1CCc2nc(N)sc2CC1	15.8µM	.	.	.	.
COc1ccccc1CNc1cc(-c2ccccc2C(F)(F)F)ncn1	.[0.501 µM]	/	/	/	/
O=C(O)Cc1ccc(NC(=O)CCN2C(=O)c3ccc([N+](=O)[O-])cc3C2=O)cc1	.	.	.	/	.[11.4 µM]
c1cncc(-c2nc(NCc3ccco3)c3ccccc3n2)c1	?	?	.	.	.
SMILES	G9a inh	BAZ2B block	HP1b chromo inh	L3MBTL1 inh	JMJD2A Tudor
CCN(CC)S(=O)(=O)c1cccc(NC(=O)CSc2nnc(N)s2)c1	18µM	.	.	.	.
N=C(N)CCCOc1ccccc1-c1ccccc1	.	.	.	.	.
C/C(CC(=O)NCc1ccccc1)=N\NC(=O)c1cnccn1	39.8µM	.	.	.	?
Cc1nc(-c2ccc(NC(=O)/C=C\C(=O)O)cc2)cs1	35µM	.	.	.	?
CCC1CCC2(CC1)NC(=O)N(CC(=O)Nc1ccc(OC)c(Cl)c1)C2=O (centres undefined)	.[12.7 µM]	.	.	.	.
COc1ccc(-c2cnc(SCC(=O)Nc3cc(C)on3)n2Cc2ccco2)cc1	?	45µM	?	.	50µM
CCCN1C(=O)N(C)C(N(O)C(=O)NC)C1(C)C (centres undefined)	.	.	.	.	.
COc1ccc(C)c2sc(N(CCCN(C)C)C(=O)CS(=O)(=O)c3ccc(F)cc3)nc12	.	.	.	.	.

High-throughput results as filed in PubChem BioAssay.
